# This is a sample that favours compounds with a hit; in the whole collection about 6.3% have one here.
# Spn DPM-DC inh: blocks S. pneumoniae diphosphomevalonate decarboxylase; AID 556; calls only at 10 µM; hit rate 0.49% among 65,000; purified DPM-DC, PK/LDH coupled NADH fluorescence;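 active = the 320 compounds with the highest percent inhibition in the single-dose primary screen, excluding strongly autofluorescent ones, cut at about 32% in these data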;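 also: kinetic rate of NADH fluorescence loss reporting ADP formed by the decarboxylase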
# Spn MK inh: S. pneumoniae mevalonate kinase inhibition; inhibition, % at 10 µM; AID 555; purified MK, PK/LDH-coupled NADH absorbance 340 nm; hit rate 0.48% among 65,000;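 active = ranked among the strongest by inhibition in the single 10 µM screen, a fixed top-ranked set picked for dose follow-up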
# Spn PMK inh: blocks S. pneumoniae phosphomevalonate kinase | inhibition, % at 10 µM | purified PMK, PK/LDH-coupled NADH absorbance 340 nm | hit rate 0.49% among 65,000 | AID 539;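 active = top-ranked compounds by inhibition in the single 10 µM screen, taking a fixed number of the strongest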;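 also: 0% = full reaction with DMSO carrier and 100% = background rate without enzyme reaction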
# Fluor 339 460: intrinsic fluorescence of library compounds, ex339/em460 – biochemical, MLSMR library, data from DPM-DC assay, artefact control, profiling panel. compound autofluorescence, ex339/em460 nm, NADH buffer; stronger effect = higher value; 1 = no-compound wells, NADH background. fluorescence fold increase at 10 µM. hit rate 5.5% among 65,000;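 active = at 10 µM, mean starting fluorescence two-fold or more over control wells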;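 also: signal is the first read of a kinetic run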
# NADH enzymes: inhibition of NAD/NADH coupling enzymes, library profiling; hit rate 0.02% among 65,000; coupled PK/LDH NADH assays, four targets; AID 774; IC50, µM (titrated, usually from 10 µM), for inactives: top-dose inhibition;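 active = single-dose screening hits from any of four coupled enzyme assays that gave an IC50 when retested across doses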;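 also: the DPM-DC format reads NADH fluorescence rather than 340 nm absorbance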
# A340 absorber: absorbance at 340 nm; compound absorbance at 340 nm, fold over control; 65,000 tested, under 10 active; fold change at 10 µM;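 active = at 10 µM dose, initial 340 nm absorbance at least 2 fold that of control wells; inactive = change under 2 fold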;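 also: initial absorbance extrapolated from kinetic A340 decline of NADH oxidation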
# * marks the source's active call; other numbers are inactive results; i = inactive; ? = inconclusive; . = no result given; + = active, no number; [ ] = dose if it differs, or a comment.
SMILES,Spn DPM-DC inh,Spn MK inh,Spn PMK inh,Fluor 339 460,NADH enzymes,A340 absorber
COC(=O)CSc1nc(C)c(C(C)=O)cc1C#N,i,7,1,1.1,3%,0.98
c1nc(NCCN2CCOCC2)c2sc3nc(N4CCOCC4)c4c(c3c2n1)CCC4,.,10,0,2.3*,5%,1.2
O=C(c1cccn2c(=O)c3cc(Cl)ccc3nc12)N1CCN(Cc2ccc3c(c2)OCO3)CC1,.,0,17,4.9*,9%,1.1
O=C(CN1C2=NCCN2c2ccccc21)C12CC3CC(CC(C3)C1)C2,i,7,5,1.1,4%,1
Cc1csc2ncc(C(=O)Nc3ccccc3Cl)c(=O)n12,+[fluoresces],5,0,2*,3%,1
CCc1cc(=O)oc2cc(C)c3c(C)coc3c12,i,5,6,2.4*,14%,1.1
Cc1ccc(C(C(=O)NC2CCCC2)N(Cc2cccnc2)C(=O)c2snc(C(N)=O)c2N)o1 (stereo not given),i,9,7,2.6*,13%,1.1
CN(CCC(=O)Nc1ccc2c(c1)OCO2)Cc1ccccc1,i,45*,13,1.2,19%,0.98
N=c1c(C(=O)NCc2ccc(F)cc2)cc2c(=O)n3ccccc3nc2n1CC1CCCO1 (stereo not given),.,5,9,3.9*,7%,1
COc1ccc(-c2coc3c(CN4CCCCC4)c(O)c(CN4CCCCC4)c(O)c3c2=O)cc1,i,0,26*,1,3%,1
O=C(CCCNS(=O)(=O)c1ccc(Br)cc1)N1CC[C@@]2(O)CCCC[C@H]2C1,i,5,8,0.9,5%,1
O=S(=O)(NCCC1=CCCCC1)c1cccc(S(=O)(=O)N2CCOCC2)c1,i,.,8,1.1,4%,0.97
COC(=O)c1cc(OC)c(OC)cc1NC(=O)c1c(C)noc1C,i,4,0,1.1,1%,1.1
O=S(=O)(c1ccc(S(=O)(=O)N2CCCC2)cc1)N1CCCCCC1,i,0,11,1,6%,1
Cc1ccc2nc3c(cc(C(=O)NCCCn4ccnc4)n3C)c(=O)n2c1,.,0,4,3.9*,2%,1.1
COCCCNC(=O)c1ccccc1NS(C)(=O)=O,.,6,3,3.4*,5%,1.1
COc1ccc(N2CCN(c3nc4c(c(=O)[nH]c(=O)n4C)n3CCCc3ccccc3)CC2)cc1,i,1,0,1,2%,0.98
COCc1cc(C)n(CC(=O)NC(C)c2ccccc2)c(=O)c1C#N (stereo not given),.,5,13,3.8*,9%,1.1
CCCCNC(=O)c1ccc2nc(-c3ccco3)c(-c3ccco3)nc2c1,+,17,7,1.9,20%,1.1
COC(=O)C1=CN(CC2CCCO2)C=C(C(=O)OC)C1c1cc(OC)c(OC)c(OC)c1 (stereo not given),.,1,18,2.1*,10%,1.1
CCOc1ccc(-c2cc(C(=O)O)c3ccccc3n2)c(OCC)c1,i,6,0,1.8,6%,1.1
O=C(c1c(Cl)nc2sccn12)N(C(=O)c1c(Cl)nc2sccn12)c1ccc(Cl)cn1,i,6,0,1.2,4%,1
Nc1nc(-c2cccs2)c(NC(=O)c2ccccc2)s1,i,5,12,1.1,6%,1
CCCc1cc(=O)oc2cc(OCC(=O)OC)cc(OCC(=O)OC)c12,.,3,2,2.1*,3%,1
Cc1cccn2c(=O)c3cc(C#N)c(=NC(=O)c4ccccc4)n(Cc4ccco4)c3nc12,.,3,11,2.3*,7%,1.1
SMILES,Spn DPM-DC inh,Spn MK inh,Spn PMK inh,Fluor 339 460,NADH enzymes,A340 absorber
Cc1ccc(NC(=O)c2oc3ccccc3c2NC(=O)c2ccc3c(c2)OCO3)cc1,i,0,3,2*,1%,1.1
Clc1ccc2oc(-c3ccccc3)nc2c1,i,5,0,1.1,2%,1
CN1C(=O)c2ccccc2C(C(=O)NCC2CCCO2)C1c1c[nH]c2ccccc12 (stereo not given),i,1,20,1.1,7%,0.97
COc1cc(CN2CCN(c3cccc(Cl)c3)CC2)cc(OC)c1OC,i,3,3,1,2%,1
CCN(c1c(C)n(C)n(-c2ccccc2)c1=O)S(C)(=O)=O,i,8,9,1,3%,1
O=C(NCC(F)(F)F)N1CCOCC1,i,5,0,1,2%,1
CCOC(=O)c1cnc(SCC(=O)N2CCN(C(=O)c3ccco3)CC2)nc1N,i,0,25*,1.1,8%,1
CC(C)c1ccc2oc(-c3ccc(NC(=O)c4ncn[nH]4)cc3)nc2c1,.,12,4,3.6*,8%,1.1
COc1ccc(-c2cnn(-c3ccccc3)c2N)cc1OC,i,5,2,1.1,2%,1.1
COCC(=O)N(C)c1nnc(-c2cnc(C)cn2)s1,i,0,32*,1.6,15%,1
CCc1cc(=O)oc2cc(C)c(CN3CCCCC3)c(O)c12,i,0,0,1.1,0%,1.1
CCc1cc(C(=O)Cc2nc3ccccc3[nH]2)c(O)cc1O,i,10,12,2.3*,16%,1.2
O=C(NC(Cc1ccccc1)C(=O)OCC(=O)N1CCc2ccccc21)c1ccco1 (stereo not given),i,0,3,1.1,1%,1
OCCSc1nncn1/N=C/c1c[nH]c2ccccc12,i,11,6,1.1,6%,1.1
CC(C)c1ccc2oc(-c3cc(N)ccc3O)nc2c1,i,0,0,1.2,0%,1.1
CCCn1c(=N)c(C(=O)NCc2ccc3c(c2)OCO3)cc2c(=O)n3cccc(C)c3nc21,i,8,10,2.1*,10%,1.1
CCOC(=O)c1c(NC(=O)c2nc3n(n2)C(C(F)F)CC(C)N3)sc2c1CCCC2 (stereo not given),.,6,17,5.1*,12%,1.1
O=C(COC(=O)CCC(=O)c1ccc(Cl)cc1)NCC1CCCO1 (stereo not given),i,0,8,1.1,3%,1
COc1ccc(/C(O)=C2/C(=O)C(=O)N(CCN3CCOCC3)C2c2ccccn2)cc1 (stereo not given),i,3,1,1,2%,1.1
c1ccc(N2CCN(c3nc(NCc4ccco4)c4ccccc4n3)CC2)cc1,i,3,0,1.6,1%,1
COc1nc2c(C)cccc2cc1-c1noc(-c2ccco2)n1,i,8,10,1.7,10%,1.1
COc1ccc(Cl)cc1NC(=O)N(C)Cc1c(C)nn(C)c1C,i,13,13,1.1,13%,0.99
CC1CCN(S(=O)(=O)c2ccc3[nH]cc(C(=O)NCCN4CCOCC4)c(=O)c3c2)CC1,.,0,12,1.8,2%,1
N#Cc1nc(-c2ccc(Cl)cc2)oc1N1CCCCC1,.,4,10,2.4*,7%,1.1
O=c1c2ccccc2nc2n1CCC2,i,86*,23,1.1,?,1
O=C(Nc1cccc2c1C(=O)NC2=O)c1ccc(S(=O)(=O)N2CCCC2)cc1,i,5,16,2.3*,8%,1
